Measured values taken from PubChem BioAssay (NCATS).
Inconclusive results are not listed. Values without a mark were called inactive. Activity calls are given as the source filed them. Calls follow the shape of the dose curve; as a rule, active = well fitted inhibition curve with a large enough effect; inconclusive = small, poorly fitted or top-dose-only effect; inactive = flat fitted curve, though single readings scatter. Where a SMILES comes first, the peptide text is derived from it. [ ]: non-standard residue; d: D form. pGlu = O=C1CC[C@@H](C(=O)O)N1

Experiments:
[1] = test system: CRL-7250; test: Cytotoxic Profiling of Annotated Libraries Using Quantitative High-Throughput Screening (AID 1296008); conditions: Five cell lines viability, CellTiter-Glo ATP luminescence, 48-72 h; max response: stronger effect = lower value; as to max response: % is scaled to controls: 0 for no effect and ±100 for the full control effect
Procedure, shortened: (§1)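 Compounds were pin-transferred onto cells and incubated 48 or 72 hr at 37 degree Celsius, 95% humidity. CellTiter-Glo was added, plates sat 10 min at room temperature, then ATP-coupled luminescence was imaged as the viability read-out.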

[2] = test system: HaCat; test: as above; conditions: Five cell lines viability, CellTiter-Glo ATP luminescence, 48-72 h; max response: stronger effect = lower value
Procedure, shortened: as §1

[3] = test system: KB-3-1; test: as above; conditions: Five cell lines viability, CellTiter-Glo ATP luminescence, 48-72 h; max response: stronger effect = lower value
Procedure, shortened: as §1

[4] = test system: NIH3T3; test: as above; conditions: Five cell lines viability, CellTiter-Glo ATP luminescence, 48-72 h; max response: stronger effect = lower value
Procedure, shortened: as §1

[5] = test system: MCC-13; test: qHTS assay to identify novel small-molecules to repurpose for Merkel cell carcinoma treatment (AID 1296009); conditions: MCC and control cell lines, CellTiter-Glo viability, 72 h; series mostly up to 46 µM
Procedure, shortened: (§2)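 qHTS format: cells treated with library compounds in DMSO across 8 (NPC) or 11 (MIPE) concentrations. Readout after 72 hr at 37 degree celsius was CellTiter-Glo luminescence.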

[6] = test system: MCC-26; test: as above; conditions: MCC and control cell lines, CellTiter-Glo viability, 72 h; series mostly up to 46 µM
Procedure, shortened: as §2

[7] = test system: HACAT; test: as above; conditions: MCC and control cell lines, CellTiter-Glo viability, 72 h; at 44.8 µM (top of the series) unless noted
Procedure, shortened: as §2

[8] = test system: HEK293; test: Cytotoxic Profiling of Annotated Libraries Using Quantitative High-Throughput Screening (AID 1296008); conditions: Five cell lines viability, CellTiter-Glo ATP luminescence, 48-72 h; max response: stronger effect = lower value; as to max response: % is scaled to controls: 0 for no effect and ±100 for the full control effect
Procedure, shortened: as §1

[9] = test system: P93_24; test: qHTS profiling for inhibitors of Plasmodium falciparum proliferation (AID 504749); conditions: P. falciparum in erythrocytes, SYBR Green DNA, 72 h; series mostly up to 28.7 µM
Procedure, shortened: (§3)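 Parasite proliferation within erythrocytes, 72 h exposure. Endpoint: SYBR Green I fluorescence after overnight lysis at room temperature. Controls: 0.29 uM artemisinin, DMSO.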

[10] = test system: P94_40; test: as above; conditions: P. falciparum in erythrocytes, SYBR Green DNA, 72 h; series mostly up to 28.7 µM
Procedure, shortened: as §3

[11] = test system: PAD; test: as above; conditions: P. falciparum in erythrocytes, SYBR Green DNA, 72 h; series mostly up to 28.7 µM
Procedure, shortened: as §3

[12] = test system: PC15; test: as above; conditions: P. falciparum in erythrocytes, SYBR Green DNA, 72 h; series mostly up to 28.7 µM
Procedure, shortened: as §3

[13] = test system: PC26; test: as above; conditions: P. falciparum in erythrocytes, SYBR Green DNA, 72 h; series mostly up to 28.7 µM
Procedure, shortened: as §3

[14] = test system: SC27B; test: as above; conditions: P. falciparum in erythrocytes, SYBR Green DNA, 72 h; series mostly up to 28.7 µM
Procedure, shortened: as §3

[15] = test system: TAB109; test: as above; conditions: P. falciparum in erythrocytes, SYBR Green DNA, 72 h; series mostly up to 28.7 µM
Procedure, shortened: as §3

[16] = test system: TAB113; test: as above; conditions: P. falciparum in erythrocytes, SYBR Green DNA, 72 h; series mostly up to 28.7 µM
Procedure, shortened: as §3

[17] = test system: TAB165; test: as above; conditions: P. falciparum in erythrocytes, SYBR Green DNA, 72 h; series mostly up to 28.7 µM
Procedure, shortened: as §3

[18] = test system: W2; test: as above; conditions: P. falciparum in erythrocytes, SYBR Green DNA, 72 h; series mostly up to 28.7 µM
Procedure, shortened: as §3
Also: nearly all actives have a fitted effect of over 60% in size.
Potency is read from the fitted curve at half-maximal effect.

## Cc1nn(-c2ccccc2)c(C)c1/C=N/N1CCN(Cc2ccccc2)CC1
[1]
  max response: 4.78%
[2]
  max response: -14.9%
[3]
  max response: 8.96%
[4]
  max response: 3.85%

## O=[N+]([O-])c1ccc(-c2nc(-c3ccc(F)cc3)c(-c3ccncc3)[nH]2)cc1
[1]
  outcome: inactive
[2]
  max response: -22.5%

## CCOC(=O)c1ccc(NC(=O)CN2CCCCC2)cc1
[1]
  max response: -6.82%
[2]
  max response: 4.59%
[4]
  outcome: inactive
[5]
  Potency: inactive
[6]
  Potency: inactive

## CC(=O)[C@@]1(O)CC[C@H]2[C@@H]3C[C@H](C)C4=CC(=O)CC[C@]4(C)[C@H]3CC[C@@]21C
[1]
  max response: -14.2%
[2]
  max response: -16.6%
[3]
  max response: -7.02%
[5]
  Potency: inactive
[6]
  Potency: inactive

## CC(=O)OC/C=C(C)/C=C/C=C(C)/C=C/C1=C(C)CCCC1(C)C
[1]
  max response: 0.956%
[2]
  outcome: inactive
[3]
  max response: -3.66%
[4]
  max response: 1.83%
[7]
  outcome: inactive
[5]
  Potency: inactive
[6]
  Potency: inactive

## CN(C)CCOC(c1ccccc1)c1ccc(Br)cc1 (stereo not given)
[1]
  max response: -20.9%
[2]
  max response: 1.11%
[4]
  max response: -1.24%
[5]
  Potency: inactive
[6]
  Potency: inactive

## CCCN(CCC)C(=O)C(CCC(=O)OCCCN1CCN(CCOC(=O)Cc2c(C)n(C(=O)c3ccc(Cl)cc3)c3ccc(OC)cc23)CC1)NC(=O)c1ccccc1 (stereo not given)
[1]
  max response: -6.96%
[2]
  max response: -0.687%
[4]
  max response: 1.41%
[5]
  Potency: inactive
[6]
  Potency: inactive

## CCNC(=O)[C@@H]1CCCN1C(=O)[C@H](CCCN=C(N)N)NC(=O)[C@H](CC(C)C)NC(=O)CNC(=O)[C@H](Cc1ccc(O)cc1)NC(=O)[C@H](CO)NC(=O)[C@H](Cc1c[nH]c2ccccc12)NC(=O)[C@H](Cc1cnc[nH]1)NC(=O)[C@@H]1CCC(=O)N1 ([pGlu]HWSYGLRP-NHEt)
[1]
  outcome: inactive
[8]
  max response: -8.7%
[4]
  max response: -1.57%
[5]
  Potency: inactive
[6]
  Potency: inactive

## C/C=C(/C(=C/C)c1ccc(OC(C)=O)cc1)c1ccc(OC(C)=O)cc1
[1]
  max response: 0.166%
[2]
  outcome: inactive
[4]
  max response: -0.599%
[7]
  outcome: inactive
[5]
  Potency: inactive
[6]
  Potency: inactive

## Nc1ccc2c(c1)CN1C(=O)c3ccccc3C1=N2
[1]
  Potency: 8.2 µM (active)
[8]
  Potency: 5.8 µM (active)
[4]
  Potency: 7.31 µM (active)
[6]
  Potency: inactive

## O=C1Nc2ccccc2C1(c1ccc(O)cc1)c1ccc(O)cc1
[1]
  Potency: 23.7 µM (active)
[2]
  max response: -55.1%
[4]
  max response: -21.7%
[5]
  Potency: inactive
[6]
  Potency: inactive

## COc1cc2nc(Cl)nc(N)c2cc1OC
[1]
  outcome: inactive
[2]
  max response: 0.108%
[4]
  max response: -0.129%
[5]
  Potency: inactive
[6]
  Potency: inactive

## CCCC(=O)O[C@]1(C(=O)CCl)[C@@H](C)C[C@H]2[C@@H]3CCC4=CC(=O)C=C[C@]4(C)[C@@]3(F)C(=O)C[C@@]21C
[1]
  max response: -8.55%
[2]
  max response: -2.69%
[4]
  max response: -3.48%
[5]
  Potency: inactive

## CCc1cc2cc(OC)c(OC)cc2c(Cc2ccccc2)n1
[1]
  outcome: inactive
[2]
  outcome: inactive
[4]
  max response: -13.3%
[7]
  outcome: inactive
[5]
  Potency: inactive

## CC1CC(=O)NN=C1c1ccc(NCC(C)(C)NCC(O)COc2cc(Cl)ccc2C#N)cc1 (stereo not given)
[1]
  max response: -11.5%
[2]
  max response: -12.2%
[3]
  max response: -1.42%
[4]
  max response: -20.4%
[5]
  Potency: inactive
[6]
  Potency: inactive

## CO/N=C(/C(=O)N[C@@H]1C(=O)N2C(C(=O)O)=C(Cn3nnc(C)n3)CS[C@H]12)c1csc(N)n1
[1]
  max response: 4.76%
[2]
  max response: -1.44%
[3]
  outcome: inactive
[4]
  max response: 2.67%
[5]
  Potency: inactive

## CC[N+](CC)(CC)CCOC(=O)C(C1CCCC1)C1CCCC1
[1]
  outcome: inactive
[2]
  max response: -3.44%
[3]
  max response: 9.62%
[4]
  max response: -5.66%
[5]
  Potency: inactive
[6]
  Potency: inactive

## CCN1C(=O)c2ccccc2C1Nc1ccc(OCCN2CCCCC2)cc1 (stereo not given)
[1]
  max response: -2.5%
[2]
  max response: -6.62%
[3]
  outcome: inactive
[4]
  max response: -13.7%
[5]
  Potency: inactive

## CN1CC[C@H](c2c(O)cc(O)c3c(=O)cc(-c4ccccc4Cl)oc23)[C@H](O)C1
[1]
  Potency: 0.266 µM (active)
[2]
  Potency: 0.75 µM (active)

## Cc1nc(C2CCCCC2)c(-c2ccc(S(N)(=O)=O)c(F)c2)o1
[1]
  max response: -4.52%
[2]
  outcome: inactive
[4]
  max response: -12.8%
[7]
  outcome: inactive
[5]
  Potency: inactive
[6]
  Potency: inactive

## CC(C)OC(=O)c1cc2c(OCC(O)CNC(C)(C)C)cccc2[nH]1 (stereo not given)
[1]
  max response: -22.1%
[2]
  max response: -9.3%
[3]
  max response: -5.12%
[5]
  Potency: inactive
[6]
  Potency: inactive

## CC(C)Cc1ccc(C(C)C(=O)OCc2ccccn2)cc1 (stereo not given)
[1]
  max response: -2.57%
[2]
  outcome: inactive
[4]
  max response: -1.73%
[7]
  outcome: inactive
[5]
  Potency: inactive
[6]
  Potency: inactive

## CC(C)NCCCC1(C(N)=O)c2ccccc2-c2ccccc21
[1]
  outcome: inactive
[2]
  max response: 4.87%
[4]
  max response: -1.37%
[5]
  Potency: inactive
[6]
  Potency: inactive

## CCC(=O)Oc1ccc2c(c1)CC[C@@H]1[C@@H]2CC[C@@]2(C)[C@H]1C[C@@H](OC(=O)CC)[C@@H]2OC(=O)CC
[1]
  max response: -3.71%
[2]
  max response: -1.68%
[4]
  outcome: inactive
[5]
  Potency: inactive

## Cc1ccc(Cl)c(OCC(O)CNC(C)(C)C)c1 (stereo not given)
[1]
  outcome: inactive
[2]
  max response: 2.84%
[4]
  max response: 1.79%
[5]
  Potency: inactive
[6]
  Potency: inactive

## Nc1c2ccccc2nc2ccccc12
[9]
  Potency: 7.08 µM (active)
[10]
  Potency: 5.62 µM (active)
[11]
  Potency: 7.94 µM (active)
[12]
  Potency: 11.2 µM (active)
[13]
  Potency: 15.1 µM (active)
[14]
  Potency: 10 µM (active)
[15]
  Potency: 7.08 µM (active)
[16]
  Potency: 10 µM (active)
[17]
  Potency: 8.91 µM (active)
[18]
  Potency: 8.49 µM (active)
[1]
  Potency: 8.41 µM (active)
[8]
  Potency: 5.96 µM (active)
[4]
  Potency: 21.1 µM (active)
[5]
  Potency: 18.8 µM (active)

## COC(=O)C1=C(C)NC(C)=C(C(=O)OCCc2ccc(N3CCN(C(c4ccccc4)c4ccccc4)CC3)cc2)C1c1cccc([N+](=O)[O-])c1 (stereo not given)
[1]
  max response: -8.49%
[2]
  outcome: inactive
[4]
  max response: -0.486%
[7]
  outcome: inactive
[5]
  Potency: inactive
[6]
  Potency: inactive

## CCN1CCN(c2cc(-c3ccc(F)cc3)c3c(n2)CCCCCC3)CC1
[1]
  max response: 3.32%
[2]
  max response: 0.965%
[3]
  max response: -12.5%
[4]
  outcome: inactive
[5]
  Potency: inactive
[6]
  Potency: inactive

## N#CSCC(=O)O
[8]
  max response: 0.303%
[2]
  outcome: inactive
[4]
  outcome: inactive
[7]
  outcome: inactive
[5]
  Potency: inactive
[6]
  Potency: inactive

## Brc1ccccc1-c1ccccc1
[8]
  max response: -9.62%
[2]
  max response: -6.21%
[4]
  max response: -3.48%
[5]
  Potency: inactive
[6]
  Potency: inactive

## Cc1cc(C(C)(C)C)c(O)c(C(C)(C)C)c1
[8]
  max response: -3.94%
[3]
  max response: -9.85%
[5]
  Potency: inactive

## CCOC(=O)Cn1cccc1-c1nc(-c2ccc(OC)cc2)c(-c2ccc(OC)cc2)s1
[8]
  Potency: 8.2 µM (active)
[2]
  max response: -29.1%
[3]
  max response: 5.97%
[4]
  outcome: inactive
[5]
  Potency: inactive
[6]
  Potency: inactive

## CN(C)c1cc2c(Nc3ccc4c(cnn4Cc4ccccc4)c3)ncnc2cn1
[1]
  max response: -15%
[4]
  max response: -15.7%

## CC(C)(C)c1ccc(C(=O)CCCCl)cc1
[1]
  outcome: inactive
[2]
  max response: 3.33%
[4]
  outcome: inactive
[5]
  Potency: inactive
[6]
  Potency: inactive
